{
  "source": "PubChem BioAssay (NCI)",
  "note": "Compounds without any hit were thinned out: in the full panel of roughly 83,000, 20% have a hit.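 Values shown are percent growth following 48 h exposure of cells in 96-well plates to a single concentration of compound; below 10 was considered active.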 Active and inactive are the calls of the source.",
  "data": [
    {"tested_on": "SK-MEL-5 melanoma", "experiment": "NCI-60 one-dose screen, 48 h (100 = growth as untreated, 0 = no growth, -100 = all killed)", "settings": "10 µM unless noted", "method": "Growth inhibition of the SK-MEL-5 human tumor cell line is measured as a screen for anti-cancer activity. Cells are grown in 96 well plates and exposed to the test compound for 48 hours. Compounds are tested at a single concentration, which is 10^-5 M for most compounds. The reported endpoint is percent growth (GI% or GIPRCNT), where numbers from 0 - 100% represent growth inhibition, and numbers from -100% - 0 represent cell death. For example, a value of 40 represents 60% growth inhibition. A value of 0 means no net growth occurred over the course of the experiment. A value of -40 indicates 40% of cells at the beginning of the experiment died by the end of the experiment. A value of -100 means all cells are dead at the end of the experiment.\nNCI-60 Human Tumor Cell Lines Screen was performed using the standard one-dose NCI protocol, which is described in more detail at https://dtp.cancer.gov/discovery_development/nci-60/default.htm.\nCompounds with GIPRCNT values below 10 were considered active. Activity score was based on GIPRCNT using the following formula: […]\nScore is 0 for GIPRCNT values of 100 or above, 50 for GIPRCNT values of 0, and 100 for GIPRCNT values of -100.", "values": [
      {"smiles": "CCCCCCCCC(=O)Nc1ccc(O)cc1", "growth": "96.7% (inactive)"},
      {"smiles": "O=C(O)c1ccc(-c2nn(-c3ccc(C(=O)O)cc3)cc2CNc2ccc(Br)cc2)cc1", "growth": "103% (inactive)"},
      {"smiles": "Cc1nc(NC(=O)NC2CCCCC2)sc1C(=O)NN", "growth": "106% (inactive)"},
      {"smiles": "N#Cc1c2cccnc2c2nnc3cc(Cl)c(Cl)cc3n12", "growth": "86.1% (inactive)"},
      {"smiles": "O=c1[nH]c(=S)[nH]c(O)c1/C=C1\\C=Nc2ccccc21", "growth": "75.8% (inactive)"},
      {"smiles": "COc1cc2ncnc(-n3ncc4cc(NC(=O)Nc5ccccc5)ccc43)c2cc1OC", "growth": "40.2% (inactive)"},
      {"smiles": "COC(=O)c1ccc2[nH]c(O)c(C(=Nc3ccc(N(C)C(=O)CN4CCN(C)CC4)cc3)c3ccc(C)cc3)c2c1", "growth": "-73.1% (active)"},
      {"smiles": "O=C(O)CC1Cc2ccccc2C1C(=O)O", "note": "(stereo not given)", "growth": "103% (inactive)"},
      {"smiles": "COC1=C(OC)C(=O)c2ccccc2C1=O", "growth": "13.6% (inactive)"},
      {"smiles": "O=S(=O)(Cc1cccc2c(CS(=O)(=O)c3ccc(Cl)cc3)cccc12)c1ccc(Cl)cc1", "growth": "92.3% (inactive)"},
      {"smiles": "CCCC(CCC)Oc1ccc(CCCC2=C(O)c3ccccc3C(=O)C2=O)cc1", "growth": "13.1% (inactive)"},
      {"smiles": "CC(Br)c1nc2ccccc2cc1C(N)=O", "note": "(stereo not given)", "growth": "104% (inactive)"},
      {"smiles": "CCn1cnc(C[C@H](NC(=O)[C@@H](NC(=O)Nc2cc(C(F)(F)F)cc(C(F)(F)F)c2)C(C)(C)C)C(=O)OC)c1", "growth": "-98% [100 µM] (active)"},
      {"smiles": "NC(=O)CC(NC(=O)COc1ccc(Cl)cc1Cl)C(=O)O", "note": "(stereo not given)", "growth": "98.8% (inactive)"},
      {"smiles": "Br/C(=N\\Nc1nn[nH]n1)c1ccccc1", "growth": "102% (inactive)"},
      {"smiles": "COc1ccc(/C=C(/C(=O)N2CCN(c3ccc(C)cc3)CC2)c2cc(OC)c(OC)c(OC)c2)cc1N", "growth": "-30.7% (active)"},
      {"smiles": "COc1ccc(C2=NN(C(=O)c3cc(-c4ccc(C)cc4)nc4ccccc34)C(c3cc(-c4ccccc4)nn3-c3ccccc3)C2)cc1", "note": "(stereo not given)", "growth": "97.8% (inactive)"},
      {"smiles": "c1ccc(C(=NNc2nc3ccccc3o2)c2ccccn2)nc1", "growth": "-58% (active)"},
      {"smiles": "CCCCCCCCc1ccc(OCCOCC[N+](C)(C)CC)cc1", "note": "(tested in a mixture with another compound)", "growth": "-52.3% (active)"},
      {"smiles": "O=C(Nc1cccc(Cn2c(=O)[nH]c3ccc(Oc4ncccn4)cc3c2=O)c1)c1cc(Cl)cc(Cl)c1", "growth": "56.8% (inactive)"},
      {"smiles": "CCCCCCCCCCCCOC(=N)N(C)C", "growth": "109% (inactive)"},
      {"smiles": "N#Cc1c(N)nc(Nc2nc3ccccc3[nH]2)nc1-c1ccc(Cl)cc1", "growth": "99.9% (inactive)"},
      {"smiles": "CC(=O)Nc1nc(C)c(C(=O)NNS(=O)(=O)c2ccccc2)s1", "growth": "105% (inactive)"},
      {"smiles": "COc1cc(-c2nn(-c3ccc(NC(=O)Nc4ccc(Cl)c(Cl)c4)cc3)cc2-c2ccncc2)ccc1Cl", "growth": "48% (inactive)"},
      {"smiles": "CC(=O)/C(=C\\c1c(-c2ccccc2)[nH]c2ccccc12)S(=O)(=O)c1ccccc1", "growth": "9.11% (active)"},
      {"smiles": "Cc1nnc(/N=C2\\NC(=O)/C(=C/C=C/c3ccccc3)S2)s1", "growth": "44.2% (inactive)"},
      {"smiles": "O=C(Nc1ccc(-n2cc(-c3ccncc3)c(-c3ccc(Cl)c(O)c3)n2)cc1)c1cc(Cl)cc(Cl)c1", "growth": "-85.1% (active)"},
      {"smiles": "COC(=O)c1ccc2[nH]c(O)c(C(=Nc3ccc(N(C)C(=O)CN4CCN(C)CC4)cc3)c3cccc(OC)c3)c2c1", "growth": "6.71% (active)"},
      {"smiles": "O=C(/C=C1\\C(=O)N(Cc2ccc([N+](=O)[O-])cc2)c2ccccc21)c1ccc(OCCN2CCCCC2)cc1", "growth": "33.9% (inactive)"},
      {"smiles": "CCCCN(CCC)CCCCCCCCCCN1CCCc2ccccc21", "growth": "98.8% (inactive)"},
      {"smiles": "CCCCCSc1ccc2nc(NC(=O)OCC)sc2c1", "growth": "5.59% (active)"},
      {"smiles": "O=C(N/N=C\\c1ccc(Cl)cc1)C(=O)N/N=C\\c1ccc(Cl)cc1", "growth": "109% (inactive)"},
      {"smiles": "CCCC[N+](C)(N)CCCC", "growth": "108% (inactive)"},
      {"smiles": "COC(=O)C(Cc1cnc[nH]1)N1CC(=O)N2[C@@H](c3ccccc3)SC[C@H]2C1=O", "note": "(stereo not given in full)", "growth": "131% (inactive)"},
      {"smiles": "COc1ccccc1Nc1nnc(COc2ccc(CNC(=O)CCCC/C=C/C(C)C)cc2OC)o1", "growth": "98% (inactive)"},
      {"smiles": "CCn1cnc(C[C@H](NC(=O)[C@@H](NC(=O)Nc2cc(C(F)(F)F)cc(C(F)(F)F)c2)C(C)C)C(=O)OC)c1", "growth": "-98% [100 µM] (active)"},
      {"smiles": "CCNc1nnc(COc2ccc(CNC(=O)CCCC/C=C/C(C)C)cc2OC)o1", "growth": "102% (inactive)"},
      {"smiles": "CC1C(=O)CCCC1=O", "growth": "106% (inactive)"},
      {"smiles": "CC(=N\\N=C(N)N)/C(=N/N=C(N)N)c1ccccc1", "growth": "102% (inactive)"},
      {"smiles": "O=C(CBr)OCc1ccc([N+](=O)[O-])o1", "growth": "113% (inactive)"}
    ]}
  ]
}
